High-throughput results: PubChem BioAssay, National Center for Advancing Translational Sciences (NCATS)
TDP1 inh – blocks human tyrosyl-DNA phosphodiesterase 1; AID 485290; recombinant TDP1, AlphaScreen DNA substrate cleavage; 350,000 tested, 0.28% active; Q9NUW8; Potency, µM (highest dose often 130 µM), for the others: at the highest dose activity change, negative = inhibition, most hits filed as inhibitors; note: % is set by controls: 0 for no effect and ±100 for the full control effect; nearly all actives have a fitted effect of over 40% in size
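E. coli-derived human Tdp1, 1 nM final. Cpd preinc 15 min RT; substrate 15 nM final, 5 min RT; AS bead mix 10 ug/ml final, 10 min RT. Signal loss = tyrosine-FITC cleavage. No-enzyme wells = max signal.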
Pol iota inh – DNA polymerase iota (human) inhibition; Q9UNA4; AID 588590; 390,000 tested, 1% active; Potency, µM (highest dose often 115 µM), without a hit: at the top dose activity, negative = inhibition, actives largely listed as inhibitors; Pol iota fluorescent replication assay, 10 min
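Pol iota at 10 nM preincubated 15 min with compounds at room temperature; reaction started with fluorescent substrate, 50 nM final. Fluorescence read kinetically at 0 and 10 min; buffer-only wells as negative control.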
Pol kappa inh – DNA polymerase kappa (human) inhibition; Q9UBT6; purified Pol kappa, fluorescent DNA synthesis assay, 10 min; Potency, µM (titrated, usually from 107 µM), for the others: at the top dose activity, negative = inhibition, most hits filed as inhibitors; 400,000 tested, 0.53% active; AID 588579; note: % is set by controls: 0 for no effect and ±100 for the full control effect
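First, compounds were pin-transferred onto 10 nM Pol kappa. After 15 min at room temperature, substrate was added to 50 nM final. Fluorescence was then measured kinetically at 0 and 10 min.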
POLB inh – DNA polymerase beta (human) inhibition; P06746; Pol beta primer extension/strand displacement, fluorescence kinetic; Potency, µM (highest dose often 114 µM), for the others: top-dose activity change, negative = inhibition, hits mostly inhibitors; 340,000 tested, 1.3% active; AID 485314; note: % is set by controls: 0 for no effect and ±100 for the full control effect
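Pol beta (10 nM) was preincubated with compound for 15 min at room temperature. The reaction was then started with 50 nM substrate and read immediately and after a further 10 min at room temperature.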
FEN1 inh-1 – inhibitors of human flap endonuclease 1. P39748. Recombinant FEN1 flap cleavage, fluorescence, 15 min. Potency, µM (top dose mostly 114 µM), without a hit: top-dose activity change, negative = inhibition, most hits filed as inhibitors. 390,000 tested, 0.35% active. AID 588795; note: % is set by controls: 0 for no effect and ±100 for the full control effect; nearly all actives have a fitted effect of over 65% in size
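Enzyme 10 nM, 15 min RT preincubation with compound; start with substrate 50 nM final; reads at 0 and 15 min; qHTS titration, four-parameter Hill fit.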
POLH inh – inhibitors of human DNA polymerase eta; Q9Y253; recombinant Pol eta, fluorescent DNA replication assay; Potency, µM (series often up to 114 µM), for the others: top-dose activity change, negative = inhibition, usual class: inhibitors; 390,000 tested, 1.2% active; AID 588591; note: % is set by controls: 0 for no effect and ±100 for the full control effect
Target sequence (Q9Y253 whole entry, looked up): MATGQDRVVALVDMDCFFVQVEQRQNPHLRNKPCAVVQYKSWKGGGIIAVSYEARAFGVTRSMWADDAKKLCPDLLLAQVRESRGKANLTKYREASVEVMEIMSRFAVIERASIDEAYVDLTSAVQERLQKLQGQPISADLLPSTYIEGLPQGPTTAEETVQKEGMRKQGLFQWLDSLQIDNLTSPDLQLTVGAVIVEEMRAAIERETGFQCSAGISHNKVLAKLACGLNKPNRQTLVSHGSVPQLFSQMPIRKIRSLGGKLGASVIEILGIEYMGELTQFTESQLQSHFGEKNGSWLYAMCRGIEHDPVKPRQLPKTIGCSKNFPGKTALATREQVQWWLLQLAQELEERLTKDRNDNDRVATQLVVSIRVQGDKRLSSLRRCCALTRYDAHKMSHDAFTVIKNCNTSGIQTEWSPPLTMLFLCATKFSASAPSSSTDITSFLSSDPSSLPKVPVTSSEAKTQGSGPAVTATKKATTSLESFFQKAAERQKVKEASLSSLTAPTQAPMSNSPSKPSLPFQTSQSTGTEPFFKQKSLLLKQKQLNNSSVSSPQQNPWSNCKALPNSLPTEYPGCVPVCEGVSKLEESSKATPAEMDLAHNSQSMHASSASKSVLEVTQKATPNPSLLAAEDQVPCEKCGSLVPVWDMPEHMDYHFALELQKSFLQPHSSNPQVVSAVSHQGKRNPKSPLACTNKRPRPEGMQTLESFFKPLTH
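Pol eta (10 nM) was preincubated with compounds for 15 min at room temperature, after which fluorescent replication substrate (50 nM final) was added to start the reaction. Fluorescence was read kinetically at 0 and 10 min.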
FEN1 inh-2 – FEN1 inhibition, cherry-pick retest | shares compounds with FEN1 inh-1 | FEN1 flap cleavage, TAMRA/BHQ2 fluorogenic DNA substrate | Potency, µM, usual class: inhibitors | 880 tested, 79% active | AID 720498; note: nearly all actives have a fitted effect of over 60% in size
Numbers without * were called inactive; ? = inconclusive; . = no result given; ! = repeats disagree; [ ] = dose if it differs, or a comment. This is a sample that favours compounds with a hit; in the whole collection about 2.4% have one here. Calls come from the whole dose curve; as a rule, active = well fitted curve in the direction sought with a large enough effect; inconclusive = small, poorly fitted or top-dose-only effect, or another doubt; inactive = no such curve, though single readings can be large; an effect the other way counts as inactive or inconclusive. Potency is the fitted concentration of half-maximal effect.

SMILES	TDP1 inh	Pol iota inh	Pol kappa inh	POLB inh	FEN1 inh-1	POLH inh	FEN1 inh-2
CC(c1ccco1)N(C)c1ncnc2ccc(-c3ccc4c(c3)OCO4)cc12 (stereo not given)	1%	.	.	.	.	.	.
CC(=O)Nc1ccc2c(c1)OCCO2	-2%	16%	-6%	11%	7%	-17%	.
CN1CCCC1CCNc1ccc2sc3ccccc3c(=O)c2c1 (stereo not given)	.	?	-25%	.	40µM*	-28%	38*
CN(C)C(=O)COC(=O)c1ccccc1OCC(=O)Nc1ccc(Br)cc1	.	0%	-6%	.	-2%	.	.
CCN(CC)CCNC(=O)c1cc2c(-c3cccc(OC)c3)nn(C)c2s1	0%	?	14%	71µM*	?	-10%	38*
CCCCC/C=C\C\C=C/C=C/C=C/[C@@H](SC[C@H](N)C(=O)NCC(=O)O)[C@@H](O)CCCC(=O)O	4%	.	1%[19.4 µM]	.	.	.	.
CCc1ccc(S(=O)(=O)c2c[nH]c3cc(OC)c(OC)cc3c2=O)cc1	-1%	-26%	-7%	0%	-16%	2%	.
O=C(CNC(=O)c1ccccc1)OC(Cc1ccccc1)C(=O)Nc1cc(C(F)(F)F)ccc1Cl (stereo not given)	-3%	.	.	.	.	.	.
O=C(Nc1nc(-c2ccccc2)cs1)c1cccnc1	5%	18%	3%	10%	7%	4%	.
Nc1nc(=S)c2ncn([C@@H]3O[C@H](CO)[C@@H](O)[C@H]3O)c2[nH]1	.	-4%	8%	.	-4%	-3%	.
O=c1[nH]c(/C=C\c2cccc(O)c2)nc(O)c1[N+](=O)[O-]	.	?	-4%	-25%	10%	-18%	.
CCc1ccc(NC(=S)/N=C(\N)Nc2nc(C)c3cc(CC)ccc3n2)cc1	0%	16%	-11%	-12%	-20%	-7%	.
CCCCN(CC)CCNC(=O)c1cc2c(-c3ccc(Cl)cc3)nn(C)c2s1	0%	?	-13%	3.2µM*	45µM*	-8%	38*
CN(C)CCCNc1cc(-c2ccccc2)nc2cc(-c3cccc(F)c3)nn12	.	-27%	-20%	8%	?	-15%	48*
O=C1CSC(=S)N1/N=C/c1ccc2c(c1)OCCO2	.	?	-4%	-7%	5%	-7%	.
Cc1cccc(C2CN(C)CCc3c2cc(O)c(O)c3Cl)c1 (stereo not given)	-5%	4%	-12%[60.1 µM]	12%[57.1 µM]	?	-15%	.
COc1ccccc1N1CCN(S(=O)(=O)c2ccc(-n3cnnn3)c(C)c2)CC1	3%	5%	-5%	-19%	-9%	-20%	.
Nc1c(C(=O)Nc2ccc(C(=O)O)cc2)sc2nc3c(cc12)CCCC3	.	20%	-3%	-23%	2%	?	.
COc1cccc2nc3c(C(=O)NCCN(C)C)cccc3cc12	.	?	-46%	.	13µM*	?	30*
CCC(=O)OC1(C)C(=O)C=C2C=C(C3CC3)OC=C2C1=O (stereo not given)	1%	?	?	.	?	?	85*
Cc1nc2ccccc2c2nc3ccccc3n12	3%	?	-10%	?	22µM*	-7%	27*
Nc1c(C(=O)O)ccc2c1C(=O)c1ccccc1C2=O	8%	?	-13%	?	50µM*	-29%	34*
O=C(COC(=O)c1ccc([N+](=O)[O-])s1)NNC(=O)c1ccccc1	1%	?	-19%	.	-8%	?	.
O=C(Nc1ccc(C(=O)N2CCN(c3ccc(F)cc3)CC2)cc1)C1=CSCCO1	5%	-20%	1%	8%	8%	-7%	.
NC(=O)c1ccc2c(=O)c(O)c(-c3cc(Cl)c(N)c(Cl)c3)[nH]c2c1	.	?	4%	-2%	56µM*	-1%	38*
Oc1ccc(NCc2ccccc2OCc2ccccc2F)cc1	10%	10µM*	-22%	23%	?	50µM*!	?
NNC(=O)c1oc2nc(-c3ccco3)cc(-c3ccco3)c2c1N	.	?	?	?	50µM*	?	38*
